Assay results from PubChem BioAssay (NCATS).
Records with an inconclusive call do not appear. Calls of active or inactive are those of the source. Calls come from the whole dose curve; as a rule, active = well fitted curve in the direction sought with a large enough effect; inconclusive = small, poorly fitted or top-dose-only effect, or another doubt; inactive = no such curve, though single readings can be large; an effect the other way counts as inactive or inconclusive.

Tests used:
[1] = biological target: Glutathione peroxidase 1 (Homo sapiens) (UniProt P07203); assay: Primary qHTS Assay for Inhibitors of Recombinant Selenoprotein Glutathione Peroxidase 1 (GPX1) (AID 1845191); conditions: recombinant GPX1, GR-coupled NADPH fluorescence, 15 min; series mostly up to 48.8 µM; note: nearly all actives have a fitted effect of over 65% in size; for activity, negative = inhibition: % is set by controls: 0 for no effect and ±100 for the full control effect
Chain of Glutathione peroxidase 1 (Homo sapiens) (P07203 whole entry, looked up): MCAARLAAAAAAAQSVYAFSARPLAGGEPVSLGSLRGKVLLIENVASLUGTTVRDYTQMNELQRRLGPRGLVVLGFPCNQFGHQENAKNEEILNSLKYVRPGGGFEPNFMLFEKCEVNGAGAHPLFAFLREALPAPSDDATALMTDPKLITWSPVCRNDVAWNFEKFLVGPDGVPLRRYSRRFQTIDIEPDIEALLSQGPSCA
Method in brief: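 GR-coupled assay: compounds preincubated 30 min at room temperature with GPX1, then reaction started with CHP; final 10 nM GPX1, 1 mM GSH, 0.5 mM CHP, 0.5 mM NADPH, 100 nM GR, 0.01% BSA, pH 7.5 Tris buffer. NADPH fluorescence (340/450 nm) read at 0 and 15 min.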

[2] = biological target: Phospholipid hydroperoxide glutathione peroxidase GPX4 (Homo sapiens) (UniProt P36969); assay: Primary qHTS Assay for Inhibitors of Recombinant Selenoprotein Glutathione Peroxidase 4 (GPX4) (AID 1845192); conditions: recombinant GPX4, GR-coupled NADPH fluorescence, 15 min; series mostly up to 50 µM; note: nearly all actives have a fitted effect of over 65% in size; note: potency is the fitted concentration of half-maximal effect; for activity change, negative = inhibition: % is set by controls: 0 for no effect and ±100 for the full control effect
Chain of Phospholipid hydroperoxide glutathione peroxidase GPX4 (Homo sapiens) (P36969 whole entry, looked up): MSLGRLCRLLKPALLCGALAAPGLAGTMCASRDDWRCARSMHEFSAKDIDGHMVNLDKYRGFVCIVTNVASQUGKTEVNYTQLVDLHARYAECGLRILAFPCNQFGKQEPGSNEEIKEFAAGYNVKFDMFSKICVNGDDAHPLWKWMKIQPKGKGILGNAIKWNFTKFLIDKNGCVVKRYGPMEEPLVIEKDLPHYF
Method in brief: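 GR-coupled assay: recombinant GPX4 preincubated 30 min with compound at room temperature; final 200 nM GPX4, 1 mM GSH, 0.5 mM cumene hydroperoxide, 0.5 mM NADPH, 100 nM GR, 0.01% BSA, pH 7.5 Tris. NADPH fluorescence (340/450 nm) read at 0 and 15 min.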

[3] = biological target: Luciferin 4-monooxygenase (Photinus pyralis) (UniProt P08659); assay: Primary firefly luciferase (FLuc) qHTS assay for identification of artifact compounds. (AID 1845220); conditions: purified firefly luciferase, luminescence, 5 min; series mostly up to 54.1 µM; note: nearly all actives have a fitted effect of over 60% in size;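 for activity change, negative = inhibition: plate controls were DMSO vehicle for no effect and no enzyme for full effect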
Method in brief: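 D-luciferin and ATP (10 uM each, final) in Tris acetate buffer pH 7.6 were incubated with compounds for 15 min at room temperature. The reaction was started with 10 nM Photinus pyralis luciferase and luminescence read after 5 min. Percent inhibition was fitted to a 4-parameter Hill equation.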

[4] = Primary fluorescence-based thiol-reactive (MSTI) qHTS assay for identification of artifact compounds. (AID 1845221); conditions: MSTI thiol-reactivity probe, 1 h; series mostly up to 53.8 µM;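 note: thiol-reactive compounds lower the probe fluorescence signal; nearly all actives have a fitted effect of over 65% in size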
Method in brief: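 One-hour, room-temperature, dark incubation of compound with 4 uM MSTI in PBS (pH 7.4, 2% DMSO) precedes a fluorescence read at 525 nm excitation, 598 nm emission; Hill-equation fitting yields concentration-response values.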

[5] = tested on: Nanoluciferase (engineered Oplophorus gracilirostris luciferase); assay: Primary Nanoluciferase (NLuc) qHTS assay for identification of artifact compounds. (AID 1845222); conditions: NLuc-conditioned medium, Nano-Glo luminescence, 5 min; series mostly up to 54.1 µM;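 note: 0% = DMSO and -100% = no enzyme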
Method in brief: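 Diluted conditioned medium from NLuc-expressing S16 cells treated with compounds for 15 min at room temperature, then Nano-Glo substrate added; luminescence read after 5 min. Percent inhibition versus no-enzyme and DMSO controls fitted to 4-parameter Hill equation.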

CN[C@@H]1[C@@H](O)[C@@H](O[C@@H]2[C@@H](O)[C@H](O[C@H]3O[C@H](CN)[C@@H](O)[C@H](O)[C@H]3O)[C@@H](N)C[C@H]2NC(=O)[C@@H](O)CN)OC[C@]1(C)O
inactive: Potency [1] | Potency [2] | Potency [3] | Potency [4] | Potency [5]

O=C(/C=C/c1ccc(O)cc1)OCC1=CC2OC(=O)C3=CO[C@@H](O[C@@H]4O[C@H](CO)[C@@H](O)[C@H](O)[C@H]4O)[C@H]1[C@@H]32 (stereo not given in full)
inactive: Potency [1] | Potency [2] | Potency [3] | Potency [4] | Potency [5]

Cc1cn2c(N)c(Cl)cc(C(=O)NCC3CCN(CC(C)C)CC3)c2n1
inactive: Potency [1] | Potency [3] | Potency [4] | Potency [5]
active: Potency [2] 22.7 µM

C[C@H]1[C@H](C)CC[C@]2(C(=O)O)CC[C@]3(C(=O)O)C(=CCC4[C@@]5(C)CC[C@H](O[C@@H]6O[C@H](C)[C@@H](O)[C@H](O)[C@H]6O)C(C)(C)C5CC[C@]43C)[C@H]12 (stereo not given in full)
inactive: Potency [1] | Potency [2] | Potency [3] | Potency [4] | Potency [5]

CC(C)(C)NCc1cc(Nc2ccnc3cc(Cl)ccc23)c2c(c1O)CCCC2
inactive: activity, negative = inhibition [1] -7.83% [at 0.4 µM] | activity change, negative = inhibition [2] -7.38% [at 0.409 µM] | activity change, negative = inhibition [3] -4.19% [at 0.464 µM] | activity change, negative = thiol reactive [4] -13.7% [at 0.461 µM] | activity, negative = inhibition [5] 1.02% [at 0.464 µM]

CC(=O)OC[C@]12[C@H](OC(C)=O)C(=O)[C@@H]3[C@@H](OC(C)=O)[C@@]14O[C@@]3(C)COC(=O)c1cccnc1[C@@H](C)[C@H](C)C(=O)O[C@@H]([C@H](OC(C)=O)[C@@H]2OC(C)=O)[C@]4(C)O
inactive: Potency [1] | Potency [2] | Potency [3] | Potency [4] | Potency [5]
